From PubChem BioAssay AID1159580 (chemical genetic matrix, 2015)
Several values for one entry are separate records, joined by “and”; a condition that tells them apart may be missing. Equal values may be shown once. Out of some 5,500 compounds screened, about 2,000 (36%) were called active. About 18% were inconclusive and are not listed. Rule as the data show it: active = normalized growth mostly below about 0.91 (no sharp cut-off); inconclusive = no clear call, values can overlap the other calls; inactive = mostly above about 0.92. The list shows a part of the results.

Test: chemical genetic growth profiling, strain panel (AID 1159580);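 also: tested at 20 µM; growth read once vehicle control cultures reached saturation at 30 °C; 1 = growth at the plate median or of vehicle wells; lower values mean less growth of the strain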
Conditions: S. cerevisiae deletion strains, growth OD

Measured: normalized growth

CC/C(=C(/CC)c1ccc(O)cc1)c1ccc(O)cc1
inactive: locus YAL026C, strain drs2, stronger effect = lower value 0.958 | locus YAL030W, strain snc1, stronger effect = lower value 1 | locus YBL061C, strain skt5, stronger effect = lower value 1 | locus YBR009C, strain hhf1, stronger effect = lower value 0.953 | locus YBR021W, strain FUR4, stronger effect = lower value 0.992 | locus YBR023C, strain chs3, stronger effect = lower value 0.984 | locus YBR171W, strain sec66, stronger effect = lower value 0.987 | locus YBR229C, strain ROT2, stronger effect = lower value 1 | locus YBR231C, strain swc5, stronger effect = lower value 1.03 | locus YBR279W, strain paf1, stronger effect = lower value 0.961 | locus YCL011C, strain gbp2, stronger effect = lower value 0.976 | locus YCL016C, strain dcc1, stronger effect = lower value 0.943 | locus YCL029C, strain bik1, stronger effect = lower value 0.962 | locus YCL061C, strain MRC1, stronger effect = lower value 1 | locus YCL069W, strain vba3, stronger effect = lower value 0.987 | locus YCR088W, strain abp1, stronger effect = lower value 1.02 | locus YDL005C, strain med2, stronger effect = lower value 1.01 | locus YDL035C, strain GPR1, stronger effect = lower value 0.867 | locus YDL040C, strain nat1, stronger effect = lower value 1.01 | locus YDL101C, strain DUN1, stronger effect = lower value 0.963 | locus YDL185W, strain tfp1, stronger effect = lower value 0.997 | locus YDL192W, strain arf1, stronger effect = lower value 0.991 | locus YDR001C, strain nth1, stronger effect = lower value 1.01 | locus YDR069C, strain doa4, stronger effect = lower value 1.02 | locus YDR101C, strain arx1, stronger effect = lower value 0.961 | locus YDR150W, strain NUM1, stronger effect = lower value 1.01 | locus YDR159W, strain sac3, stronger effect = lower value 0.905 | locus YDR297W, strain sur2, stronger effect = lower value 1 | locus YDR318W, strain mcm21, stronger effect = lower value 0.952 | locus YDR334W, strain swr1, stronger effect = lower value 1.04 | locus YDR335W, strain msn5, stronger effect = lower value 1.02 | locus YDR388W, stronger effect = lower value 0.991 | locus YDR392W, strain spt3, stronger effect = lower value 0.869 | locus YDR502C, strain sam2, stronger effect = lower value 0.955 | locus YEL003W, strain gim4, stronger effect = lower value 1 | locus YEL037C, strain rad23, stronger effect = lower value 1.01 | locus YEL061C, strain CIN8 (second series), stronger effect = lower value 1.03 | locus YEL061C, strain CIN8, stronger effect = lower value 0.999 | locus YER015W, strain faa2, stronger effect = lower value 0.945 | locus YER016W, strain bim1, stronger effect = lower value 0.958 | locus YER110C, stronger effect = lower value 1.03 | locus YER111C, strain swi4, stronger effect = lower value 1.05 | locus YER155C, strain BEM2 (second series), stronger effect = lower value 1.03 | locus YER155C, strain BEM2, stronger effect = lower value 0.979 | locus YER167W, strain BCK2, stronger effect = lower value 0.984 | locus YFR010W, strain ubp6, stronger effect = lower value 1.04 | locus YGL078C, strain dbp3, stronger effect = lower value 0.977 | locus YGL086W, strain mad1, stronger effect = lower value 0.955 | locus YGL167C, strain pmr1, stronger effect = lower value 0.995 | locus YGL173C, strain kem1, stronger effect = lower value 0.959 | locus YGL227W, strain vid30, stronger effect = lower value 1.03 | locus YGL240W, strain doc1, stronger effect = lower value 0.98 | locus YGL248W, strain PDE1, stronger effect = lower value 0.915 | locus YGL253W, strain hxk2, stronger effect = lower value 0.989 | locus YGR135W, strain pre9, stronger effect = lower value 0.962 | locus YGR252W, strain gcn5, stronger effect = lower value 0.921 | locus YHR013C, strain ard1, stronger effect = lower value 1.09 | locus YHR027C, strain rpn1, stronger effect = lower value 0.98 | locus YHR030C, strain SLT2, stronger effect = lower value 0.98 and 0.958 | locus YHR079C, strain IRE1 (second series), stronger effect = lower value 1.01 | locus YHR079C, strain IRE1, stronger effect = lower value 0.96 | locus YHR094C, strain hxt1, stronger effect = lower value 1 | locus YHR129C, strain ARP1, stronger effect = lower value 0.976 | locus YHR142W, strain chs7, stronger effect = lower value 1.03 | locus YHR200W, strain rpn10, stronger effect = lower value 0.991 | locus YIL066C, strain RNR3, stronger effect = lower value 0.937 | locus YIL073C, strain SPO22, stronger effect = lower value 1.21 | locus YIL125W, strain kgd1, stronger effect = lower value 0.995 | locus YIR030C, strain dcg1, stronger effect = lower value 0.998 | locus YJL092W, strain hpr5, stronger effect = lower value 1 | locus YJL095W, strain BCK1 (second series), stronger effect = lower value 0.982 | locus YJL115W, strain asf1, stronger effect = lower value 1.04 | locus YJL129C, strain trk1, stronger effect = lower value 0.94 | locus YJL134W, strain LCB3, stronger effect = lower value 1 | locus YJL154C, strain vps35, stronger effect = lower value 0.997 | locus YJL164C, strain tpk1, stronger effect = lower value 0.944 | locus YJL166W, strain qcr8, stronger effect = lower value 0.958 | locus YJL168C, strain set2, stronger effect = lower value 1 | locus YJL187C, strain SWE1 (second series), stronger effect = lower value 0.923 | locus YJR043C, strain POL32, stronger effect = lower value 0.952 | locus YJR066W, strain TOR1, stronger effect = lower value 0.938 | locus YJR075W, strain HOC1, stronger effect = lower value 0.959
active: locus YAL021C, strain ccr4, stronger effect = lower value 1.09 [resistant] | locus YDL074C, strain BRE1, stronger effect = lower value 0.776 | locus YDR137W, strain rgp1, stronger effect = lower value 0.49 | locus YDR162C, strain NBP2, stronger effect = lower value 0.754 | locus YDR195W, strain ref2 1.2 [resistant]
0.795 (active) and 0.97 (inactive): locus YJL095W, strain BCK1, stronger effect = lower value
